Test results reported in PubChem BioAssay (NCATS).
Results filed as inconclusive are left out. Calls of active or inactive are those of the source. Unless noted, calls come from the whole dose curve; as a rule, active = well fitted curve in either direction with a large enough effect (not every such curve was filed as active); inconclusive = small, poorly fitted or top-dose-only effect, or another doubt; inactive = flat fitted curve, though single readings scatter.

Legend:
[1] = biological target: Lysosomal acid glucosylceramidase (Homo sapiens) (UniProt P04062); test: Glucocerebrosidase-p2 (AID 348; in the data active = potency below about 10 µM; note: potency is the fitted concentration of half-maximal effect); conditions: purified GBA, blue fluorogenic substrate, 40 min
Lysosomal acid glucosylceramidase (Homo sapiens), sequence (P04062 whole entry, looked up): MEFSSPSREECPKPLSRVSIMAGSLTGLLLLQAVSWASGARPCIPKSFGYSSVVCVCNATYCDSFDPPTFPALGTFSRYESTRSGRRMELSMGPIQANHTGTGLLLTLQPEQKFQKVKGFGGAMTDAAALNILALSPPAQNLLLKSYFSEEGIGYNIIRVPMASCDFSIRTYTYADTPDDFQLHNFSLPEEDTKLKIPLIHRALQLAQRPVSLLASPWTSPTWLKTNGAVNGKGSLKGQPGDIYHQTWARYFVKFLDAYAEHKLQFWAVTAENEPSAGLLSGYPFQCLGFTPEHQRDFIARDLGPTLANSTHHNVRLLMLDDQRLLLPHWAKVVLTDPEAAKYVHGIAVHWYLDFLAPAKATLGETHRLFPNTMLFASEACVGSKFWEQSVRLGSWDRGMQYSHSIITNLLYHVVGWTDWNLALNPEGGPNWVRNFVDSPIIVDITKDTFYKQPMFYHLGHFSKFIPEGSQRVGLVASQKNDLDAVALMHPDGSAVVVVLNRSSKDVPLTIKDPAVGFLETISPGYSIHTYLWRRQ
Outline: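 Compounds titrated from 0.6 nM upwards against 0.2 nM enzyme in pH 5.9 citric acid/KH2PO4, taurocholate, tween-20; blue fluorogenic substrate 80 uM, 40 min room temperature, stopped and read Ex 365/Em 440 for AC50.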

[2] = AP1 Signaling Pathway (AID 357); conditions: ME-180 AP-1-bla reporter, EGF-induced, beta-lactamase ratio, 5 h; at 7.69 µM (top of the series) unless noted; note: % is set by controls: 0 for no effect and ±100 for the full control effect
Outline: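 ME-180 cells with beta-lactamase reporter under AP-1 response element, stimulated with EC50 EGF; compounds tested in titration series, 5 h at 37 °C. CCF4 substrate added 2.5 h at room temperature; 460/530 nm emission ratio gave %activity and AC50.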

[3] = Stat Signaling Pathway (AID 446); conditions: ME-180 SIE beta-lactamase reporter, IL-6 stimulated, 5 h; at 7.69 µM (top of the series) unless noted;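 note: ME-180 cervical cancer cells given 40 pM IL-6 alongside compound; SIE-controlled beta-lactamase reporter measured as 460/530 nm FRET emission ratio; % is set by controls: 0 for no effect and ±100 for the full control effect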
Outline: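 Reporter line: ME-180 cervical carcinoma, SIE-beta-lactamase. Treatment: compound with 40 pM IL-6, 5 hrs, 37 C, in low-serum OPTI-MEM with 10 mM HEPES pH 7.3. Detection: 460/530 nm fluorescence.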

[4] = biological target: Glucocorticoid receptor (Homo sapiens) (UniProt P04150); test: GR-GFP Redistribution (AID 450;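 active = compounds whose dose series gives a full or clear partial fitted curve of increased nuclear translocation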; note: potency is the fitted concentration of half-maximal effect); conditions: U2OS GR-GFP nuclear translocation, laser cytometry, 2 h
Glucocorticoid receptor (Homo sapiens), sequence (P04150 whole entry, looked up, the tested form may be a part): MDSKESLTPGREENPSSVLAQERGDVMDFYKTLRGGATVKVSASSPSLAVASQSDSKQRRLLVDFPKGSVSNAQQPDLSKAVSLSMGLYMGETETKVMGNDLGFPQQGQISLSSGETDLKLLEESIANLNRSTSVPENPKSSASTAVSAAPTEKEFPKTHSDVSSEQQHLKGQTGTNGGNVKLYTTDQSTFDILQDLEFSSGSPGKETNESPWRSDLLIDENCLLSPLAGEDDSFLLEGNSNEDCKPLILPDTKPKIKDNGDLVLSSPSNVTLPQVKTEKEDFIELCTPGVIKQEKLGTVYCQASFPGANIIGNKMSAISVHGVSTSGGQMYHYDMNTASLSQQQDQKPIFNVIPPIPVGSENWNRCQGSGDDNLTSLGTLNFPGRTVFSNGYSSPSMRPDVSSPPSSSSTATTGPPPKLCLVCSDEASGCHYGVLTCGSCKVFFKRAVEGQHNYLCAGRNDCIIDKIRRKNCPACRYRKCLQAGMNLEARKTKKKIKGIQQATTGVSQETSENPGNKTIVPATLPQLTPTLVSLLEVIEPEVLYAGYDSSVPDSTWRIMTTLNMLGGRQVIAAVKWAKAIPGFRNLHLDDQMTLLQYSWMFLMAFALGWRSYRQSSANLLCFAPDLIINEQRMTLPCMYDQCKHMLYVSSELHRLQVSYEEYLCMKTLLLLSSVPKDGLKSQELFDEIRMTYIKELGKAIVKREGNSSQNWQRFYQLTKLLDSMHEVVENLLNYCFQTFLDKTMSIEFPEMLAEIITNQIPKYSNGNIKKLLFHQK

[5] = biological target: Glucocorticoid receptor (Homo sapiens) (UniProt P04150); test: GR-EFC Redistribution (AID 451; calls by dose curve; note: potency is the fitted concentration of half-maximal effect); conditions: CHO-K1 GR-EFC translocation, beta-gal luminescence, 2 h
Outline: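 CHO-K1 cells expressing nuclear EA and GR-ED fragments of b-gal; compounds titrated up to 46 uM final, 2 h at 37 C. GR nuclear translocation read as complemented b-gal luminescence after 1 h RT detection.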

[6] = biological target: Mitogen-activated protein kinase 10 (Mus musculus) (UniProt Q61831); test: JNK3 AlphaScreen Assay (AID 530); conditions: JNK3 lysate, c-Jun phosphorylation; series mostly up to 57.1 µM;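 note: kinase came from lysate of stimulated human HepG2 cells; signal reports phosphorylation of biotinylated GST-cJun 1-79 at Ser73 with 10 µM ATP; % is set by controls: 0 for no effect and ±100 for the full control effect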
Outline: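 qHTS format: compounds tested as titrations against IL-1beta/TNF-alpha-activated HepG2 lysate JNK3 with biotin-GST-cJun substrate and 10 uM ATP at room temperature. Loss of anti-phospho-cJun AlphaScreen signal indicates inhibition.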

[7] = biological target: 3',5'-cyclic-AMP phosphodiesterase 4B (Homo sapiens) (UniProt Q07343); test: qHTS Assay for Inhibitors of PDE-IV (AID 607; active = well fitted activation curve with a large enough effect in the main read-out, with a control signal flat, not every such curve was filed as active; note: % of control where 0% means no effect); conditions: HEK293 ACTOne CNG channel cells, membrane potential fluorescence; series mostly up to 22.9 µM
3',5'-cyclic-AMP phosphodiesterase 4B (Homo sapiens), sequence (Q07343 whole entry, looked up): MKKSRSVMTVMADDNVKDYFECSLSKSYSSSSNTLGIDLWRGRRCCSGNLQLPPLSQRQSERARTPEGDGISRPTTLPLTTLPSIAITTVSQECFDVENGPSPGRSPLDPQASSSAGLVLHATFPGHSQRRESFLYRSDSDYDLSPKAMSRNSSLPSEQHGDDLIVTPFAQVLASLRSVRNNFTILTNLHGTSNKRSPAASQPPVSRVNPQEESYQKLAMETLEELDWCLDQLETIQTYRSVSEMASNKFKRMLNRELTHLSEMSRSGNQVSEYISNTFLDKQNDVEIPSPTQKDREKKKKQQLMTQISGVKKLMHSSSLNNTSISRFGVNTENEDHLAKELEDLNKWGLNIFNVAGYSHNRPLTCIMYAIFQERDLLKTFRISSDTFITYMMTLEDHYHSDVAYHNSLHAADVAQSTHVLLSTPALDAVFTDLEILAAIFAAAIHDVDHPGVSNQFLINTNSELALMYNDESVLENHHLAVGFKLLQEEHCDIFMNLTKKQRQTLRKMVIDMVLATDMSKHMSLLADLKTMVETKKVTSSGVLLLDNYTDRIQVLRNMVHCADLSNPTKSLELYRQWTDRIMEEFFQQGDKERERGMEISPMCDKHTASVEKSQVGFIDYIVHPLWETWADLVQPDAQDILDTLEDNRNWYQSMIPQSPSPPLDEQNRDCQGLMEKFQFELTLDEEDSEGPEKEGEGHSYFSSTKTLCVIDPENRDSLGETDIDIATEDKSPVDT
Outline: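 Cell-based read-out of cAMP via a modified cyclic nucleotide-gated channel and membrane potential dye (535/590 nm) in HEK293 cells expressing PDE4 endogenously. Compounds tested up to 22.9 uM final; 100 uM RO 20-1724 reference.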

[8] = Confirmation and Secondary Assay for Modulators of Hemoglobin Beta Chain Splicing at IVS2 654 locus (AID 910; active = well fitted curve in the direction sought with a large enough effect; an effect the other way counts as inactive or inconclusive;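 note: HeLa cells stably carrying EGFP split by mutant beta-globin IVS2-654 intron; % of control where 0% means no effect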); conditions: HeLa EGFP-654 splicing reporter, GFP fluorescence, 48 h; series mostly up to 38.3 µM
Outline: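 HeLa cells stably expressing EGFP interrupted by β-globin IVS2-654 intron, seeded overnight in Opti-MEM/2% FCS, then treated 2 days at 37 °C. Restored splicing read as total peak GFP intensity per well by laser scanning cytometry (488 nm excitation, 500–520 nm emission); 500 nM antisense PNA as control.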

[9] = Confirmation and Secondary Assay for Modulators of Hemoglobin Beta Chain Splicing at IVS2 705 locus (AID 930; active = well fitted curve in the direction sought with a large enough effect; an effect the other way counts as inactive or inconclusive;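 note: HeLa cells stably expressing the EGFP-705 splicing reporter; GFP fluorescence per well restored by corrected splicing of the IVS2-705 intron in EGFP; % of control where 0% means no effect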); conditions: HeLa EGFP-705 splicing reporter, GFP fluorescence, 48 h; series mostly up to 38.3 µM
Outline: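 Secondary splice-site specificity test uses HeLa expressing CMV-driven EGFP interrupted by IVS2-705; cells were treated 2 days at 37C with 500 nM antisense PNA as positive control.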

[10] = qHTS Assay for Lipid Storage Modulators (AID 1519; calls by dose curve); conditions: Drosophila S3 cells, BODIPY lipid droplet/cell ratio, laser cytometry, cells loaded with oleic acid; for activity change, negative = inhibition: at 57.5 µM (top of the series)
Outline: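 Cells seeded at 5,000 per well were treated with compounds over a concentration series and loaded with oleic acid (400 uM, as added). Lipid droplet fluorescence (488 nm excitation, 500-530 nm channel) was read by laser-scanning cytometry and normalized to 20 uM Triacsin C.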

[11] = biological target: Ubiquitin carboxyl-terminal hydrolase 1 (Homo sapiens) (UniProt O94782); test: Inhibitors of USP1/UAF1: Pilot qHTS (AID 504865; active = well fitted curve in the direction sought with a large enough effect; an effect the other way counts as inactive or inconclusive;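 note: rhodamine fluorescence freed from ubiquitin-rhodamine substrate followed over time; top concentration of the series differs between compounds; % is set by controls: 0 for no effect and ±100 for the full control effect; nearly all actives have a fitted effect of over 35% in size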); conditions: purified USP1/UAF1, Ub-rhodamine cleavage fluorescence; series mostly up to 54.9 µM
Ubiquitin carboxyl-terminal hydrolase 1 (Homo sapiens), sequence (O94782 whole entry, looked up): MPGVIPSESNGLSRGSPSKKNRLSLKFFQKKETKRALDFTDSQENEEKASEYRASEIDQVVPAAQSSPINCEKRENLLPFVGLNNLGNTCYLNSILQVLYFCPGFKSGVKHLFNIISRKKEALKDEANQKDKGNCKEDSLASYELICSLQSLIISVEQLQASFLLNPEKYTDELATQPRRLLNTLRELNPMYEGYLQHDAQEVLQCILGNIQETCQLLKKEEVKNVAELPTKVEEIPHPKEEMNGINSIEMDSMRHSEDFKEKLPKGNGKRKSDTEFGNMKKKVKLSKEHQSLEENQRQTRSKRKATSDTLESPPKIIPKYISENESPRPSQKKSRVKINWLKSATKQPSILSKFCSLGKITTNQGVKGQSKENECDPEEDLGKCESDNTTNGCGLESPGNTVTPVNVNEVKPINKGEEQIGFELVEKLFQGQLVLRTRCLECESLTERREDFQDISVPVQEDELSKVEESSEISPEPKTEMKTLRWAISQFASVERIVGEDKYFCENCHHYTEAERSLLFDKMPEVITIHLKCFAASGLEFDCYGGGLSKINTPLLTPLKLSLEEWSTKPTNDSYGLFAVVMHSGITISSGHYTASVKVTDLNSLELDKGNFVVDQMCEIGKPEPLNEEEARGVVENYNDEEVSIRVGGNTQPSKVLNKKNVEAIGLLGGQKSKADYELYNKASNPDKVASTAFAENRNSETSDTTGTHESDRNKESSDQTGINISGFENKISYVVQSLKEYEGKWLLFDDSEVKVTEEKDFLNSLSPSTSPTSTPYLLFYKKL
Outline: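 1nM USP1/UAF1 + cpd, 15 min RT; start w/ Ub-Rho 150nM final; kinetic FL 480/540 nm, 6 reads q60 s. Buffer 50mM HEPES pH 7.8, 0.5mM EDTA, 1mM TCEP, 0.01% Tween-20, 0.1 mg/ml BSA.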

[12] = NFAT Signaling Pathway (AID 444); conditions: Jurkat NFAT-bla M1, carbachol, beta-lactamase ratio, 5 h; at 7.69 µM (top of the series) unless noted;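 note: carbachol stimulus at about its EC50 of 1 µM final; % is set by controls: 0 for no effect and ±100 for the full control effect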
Outline: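 Jurkat cells with NFAT-driven β-lactamase reporter and co-expressed M1 receptor, stimulated with carbachol (final 1 uM, ~EC50), compound titration, 5 h at 37 °C. CCF4 loaded 1 h at RT; 460/530 nm ratio gave %activity and AC50.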

[13] = biological target: Cytochrome P450 3A4 (Homo sapiens) (UniProt P08684); test: qHTS Assay for Inhibitors and Substrates of Cytochrome P450 3A4 (AID 884; active = well fitted curve in the direction sought with a large enough effect; an effect the other way counts as inactive or inconclusive; note: potency is the fitted concentration of half-maximal effect; nearly all actives have a fitted effect of over 50% in size); conditions: recombinant CYP3A4, Luciferin-PPXE luminescence; series mostly up to 57.1 µM
Cytochrome P450 3A4 (Homo sapiens), sequence (P08684 whole entry, looked up): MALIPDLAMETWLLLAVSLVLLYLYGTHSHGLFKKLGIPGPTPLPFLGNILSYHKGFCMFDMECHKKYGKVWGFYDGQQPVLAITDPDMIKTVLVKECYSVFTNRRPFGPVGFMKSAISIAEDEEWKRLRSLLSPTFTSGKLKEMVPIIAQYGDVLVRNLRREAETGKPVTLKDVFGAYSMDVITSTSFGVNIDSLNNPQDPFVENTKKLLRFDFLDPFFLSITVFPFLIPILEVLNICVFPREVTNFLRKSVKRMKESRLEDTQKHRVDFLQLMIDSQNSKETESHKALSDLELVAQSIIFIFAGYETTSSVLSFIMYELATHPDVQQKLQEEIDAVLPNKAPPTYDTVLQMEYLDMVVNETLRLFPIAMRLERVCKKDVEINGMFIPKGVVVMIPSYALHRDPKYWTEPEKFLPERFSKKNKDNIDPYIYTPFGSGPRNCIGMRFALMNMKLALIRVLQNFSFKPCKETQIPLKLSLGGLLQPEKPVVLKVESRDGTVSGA
Outline: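 20 nM human CYP3A4 with 25 uM Luciferin-PPXE (at KM) in 200 mM KPO4, preincubated 10 min with compound; NADPH regeneration started a 60 min RT reaction. Luciferin detected by luminescence, normalized to 57 uM ketoconazole as full inhibition.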

[14] = biological target: Cytochrome P450 3A4 (Homo sapiens) (UniProt P08684); test: qHTS Assay for Activators of Cytochrome P450 3A4 (AID 885; active = well fitted curve in the direction sought with a large enough effect; an effect the other way counts as inactive or inconclusive; note: nearly all actives have a fitted effect of over 65% in size); conditions: recombinant CYP3A4, Luciferin-PPXE luminescence, 60 min; series mostly up to 57.1 µM
Outline: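 Signal was normalized against complete inhibition by 57 uM ketoconazole. The reaction used 20nM CYP3A4 with 25uM Luciferin-PPXE, 10-min compound preincubation and a 60-min NADPH-supported step at RT.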

[15] = biological target: Cytochrome P450 2D6 (Homo sapiens) (UniProt P10635); test: qHTS Assay for Inhibitors and Substrates of Cytochrome P450 2D6 (AID 891; active = well fitted curve in the direction sought with a large enough effect; an effect the other way counts as inactive or inconclusive; note: potency is the fitted concentration of half-maximal effect; nearly all actives have a fitted effect of over 60% in size); conditions: recombinant CYP2D6, luciferin-ME EGE luminescence; series mostly up to 57.1 µM
Cytochrome P450 2D6 (Homo sapiens), sequence (P10635 whole entry, looked up): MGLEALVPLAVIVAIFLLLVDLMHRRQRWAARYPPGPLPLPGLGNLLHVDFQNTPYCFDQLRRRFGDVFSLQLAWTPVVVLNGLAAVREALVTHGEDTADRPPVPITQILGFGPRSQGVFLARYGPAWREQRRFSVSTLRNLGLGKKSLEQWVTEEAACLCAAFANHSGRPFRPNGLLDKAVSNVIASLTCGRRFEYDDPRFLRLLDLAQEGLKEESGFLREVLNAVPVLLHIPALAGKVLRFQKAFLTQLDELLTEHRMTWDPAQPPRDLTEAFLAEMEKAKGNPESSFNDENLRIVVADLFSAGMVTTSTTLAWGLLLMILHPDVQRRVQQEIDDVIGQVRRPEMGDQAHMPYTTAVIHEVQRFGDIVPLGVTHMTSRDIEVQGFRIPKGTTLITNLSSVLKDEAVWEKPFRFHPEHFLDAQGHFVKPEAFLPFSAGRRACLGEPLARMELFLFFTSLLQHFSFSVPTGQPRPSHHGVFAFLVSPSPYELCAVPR
Outline: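 Human CYP2D6 (5 nM) with 30 uM Luciferin-ME EGE (at Km) in 100 mM KPO4, compound preincubated 10 min, then NADPH regeneration system for 60 min at room temperature. Luciferin read by luminescence; normalized to 1.43 uM quinidine.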

[16] = biological target: Cytochrome P450 2C19 (Homo sapiens) (UniProt P33261); test: qHTS Assay for Inhibitors and Substrates of Cytochrome P450 2C19 (AID 899; active = well fitted curve in the direction sought with a large enough effect; an effect the other way counts as inactive or inconclusive; note: potency is the fitted concentration of half-maximal effect; nearly all actives have a fitted effect of over 60% in size); conditions: recombinant CYP2C19, luciferin-H EGE luminescence; series mostly up to 57.1 µM
Cytochrome P450 2C19 (Homo sapiens), sequence (P33261 whole entry, looked up): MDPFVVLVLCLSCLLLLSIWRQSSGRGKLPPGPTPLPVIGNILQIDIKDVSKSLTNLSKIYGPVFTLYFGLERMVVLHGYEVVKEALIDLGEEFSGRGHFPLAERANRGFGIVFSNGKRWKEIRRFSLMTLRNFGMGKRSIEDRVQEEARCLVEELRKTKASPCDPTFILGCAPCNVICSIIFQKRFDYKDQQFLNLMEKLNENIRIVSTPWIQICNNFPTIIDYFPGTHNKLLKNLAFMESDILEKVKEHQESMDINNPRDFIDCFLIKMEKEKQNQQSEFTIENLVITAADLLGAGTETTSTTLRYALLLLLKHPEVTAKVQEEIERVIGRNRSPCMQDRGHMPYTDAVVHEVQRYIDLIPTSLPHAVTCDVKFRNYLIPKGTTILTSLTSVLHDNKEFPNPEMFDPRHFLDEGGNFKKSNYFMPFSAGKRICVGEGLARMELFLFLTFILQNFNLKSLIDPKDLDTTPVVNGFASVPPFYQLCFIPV
Outline: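 5 nM human CYP2C19 with 10uM Luciferin-H EGE (at KM) in 50mM KPO4, compound preincubated 10 min at 37C, then NADPH regeneration for 60 min at 37C. Luciferin read by luminescence after detection reagent; normalized to 57uM ketoconazole as full inhibition.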

[17] = qHTS Assay for Identification of Small Molecule Agonists for Hypoxia Response Element Signaling Pathway (AID 914; active = well fitted activation curve with a large enough effect in the signal ratio, with a control signal flat, not every such curve was filed as active; the % refers to the signal ratio; note: % of control where 0% means no effect); conditions: ME-180 (cervical carcinoma) HRE-bla reporter, beta-lactamase ratio, CoCl2, 17 h; activation: stronger effect = higher value
Outline: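 qHTS titration; ME-180 HRE-bla cells; EC50 CoCl2 co-treatment, 17 h at 37 degrees Celsius; CCF4 dye, ex 405nm, em 460nm and 530nm; %Activity from ratio; AC50.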

[18] = measured here: cell count channel max response
[19] = measured here: lipid channel max response

| SMILES | Potency [1] | activity change, negative = inhibition [2] | activity, negative = inhibition [3] | Potency [4] | Potency [5] | Potency [6] | Potency [7] | Potency [8] | outcome [9] | activity change, negative = inhibition [10] | max response [10, 18] [%] | max response [10, 19] [%] | Potency [11] | activity change, negative = inhibition [12] | Potency [13] | Potency [14] | Potency [15] | Potency [16] | activation [17] |
| --- | --- | --- | --- | --- | --- | --- | --- | --- | --- | --- | --- | --- | --- | --- | --- | --- | --- | --- | --- |
| CN(C)Cc1ccccc1-c1cncnc1NCc1ccccc1 | > 11.4 µM (inactive) | 9.42% (inactive) | -4.85% (inactive) | > 46 µM (inactive) | > 46 µM (inactive) | inactive | inactive | inactive | inactive | 4.16% (inactive) | 9.37 | 10.2 | inactive |  |  |  |  |  |  |
| Cc1cccc(CNc2ccnc(-c3cccc(NS(C)(=O)=O)c3)n2)c1 | > 11.4 µM (inactive) | -18.5% (inactive) |  | > 46 µM (inactive) | > 46 µM (inactive) | inactive | inactive | inactive | inactive | 8.1% (inactive) | 4.58 | -1.23 |  | 9.66% (inactive) |  |  |  |  |  |
| O=S(=O)(c1ccccc1)N1CCC[C@@]2(CCN(Cc3nccs3)C2)C1 | > 11.4 µM (inactive) | -10.5% (inactive) | -1.53% (inactive) |  | > 46 µM (inactive) | inactive | inactive |  |  | 0.281% (inactive) | 10.8 | 15.6 |  | -1.46% (inactive) | 3.16 µM (active) | inactive | 2.51 µM (active) | 7.94 µM (active) |  |
| O=C(c1cc(C(F)(F)F)cc(C(F)(F)F)c1)N1CCC2(CCCN(c3ccncc3)C2)CC1 | > 11.4 µM (inactive) |  | 16.9% (inactive) |  | > 46 µM (inactive) | inactive | inactive |  |  | 5.04% (inactive) | 8.86 | 16 |  |  |  |  |  |  |  |
| CN(C)Cc1ccccc1-c1ccc2ncnc(NCc3cccs3)c2c1 | > 11.4 µM (inactive) | 4.22% (inactive) | -19.4% (inactive) | > 46 µM (inactive) | > 46 µM (inactive) | inactive |  | inactive | inactive | 7.62% (inactive) | -0.921 | 6.51 | inactive | -20.1% (inactive) |  |  |  |  |  |
| O=C(c1cnccn1)N1CCC2(CCN(Cc3ccncc3)CC2)CC1 | > 11.4 µM (inactive) | -11.5% (inactive) | -8.42% (inactive) |  | > 46 µM (inactive) | inactive | inactive |  |  | 3.75% (inactive) | 2.59 | 8.61 |  | -19.7% (inactive) |  |  |  |  | 2.3% (inactive) |
